Results on 40 molecules are retold here after the supplement of paper PMC11732987, “Enantioselective OTUD7B fragment discovery through chemoproteomics screening and high-throughput optimisation” (Communications Chemistry, 2025).

SMILES strings stand for the structures. Unmarked numbers belong to inactive results.

The target of the assay is T1, VCPIP1 (UniProt Q96JH7).
T1 sequence (whole entry): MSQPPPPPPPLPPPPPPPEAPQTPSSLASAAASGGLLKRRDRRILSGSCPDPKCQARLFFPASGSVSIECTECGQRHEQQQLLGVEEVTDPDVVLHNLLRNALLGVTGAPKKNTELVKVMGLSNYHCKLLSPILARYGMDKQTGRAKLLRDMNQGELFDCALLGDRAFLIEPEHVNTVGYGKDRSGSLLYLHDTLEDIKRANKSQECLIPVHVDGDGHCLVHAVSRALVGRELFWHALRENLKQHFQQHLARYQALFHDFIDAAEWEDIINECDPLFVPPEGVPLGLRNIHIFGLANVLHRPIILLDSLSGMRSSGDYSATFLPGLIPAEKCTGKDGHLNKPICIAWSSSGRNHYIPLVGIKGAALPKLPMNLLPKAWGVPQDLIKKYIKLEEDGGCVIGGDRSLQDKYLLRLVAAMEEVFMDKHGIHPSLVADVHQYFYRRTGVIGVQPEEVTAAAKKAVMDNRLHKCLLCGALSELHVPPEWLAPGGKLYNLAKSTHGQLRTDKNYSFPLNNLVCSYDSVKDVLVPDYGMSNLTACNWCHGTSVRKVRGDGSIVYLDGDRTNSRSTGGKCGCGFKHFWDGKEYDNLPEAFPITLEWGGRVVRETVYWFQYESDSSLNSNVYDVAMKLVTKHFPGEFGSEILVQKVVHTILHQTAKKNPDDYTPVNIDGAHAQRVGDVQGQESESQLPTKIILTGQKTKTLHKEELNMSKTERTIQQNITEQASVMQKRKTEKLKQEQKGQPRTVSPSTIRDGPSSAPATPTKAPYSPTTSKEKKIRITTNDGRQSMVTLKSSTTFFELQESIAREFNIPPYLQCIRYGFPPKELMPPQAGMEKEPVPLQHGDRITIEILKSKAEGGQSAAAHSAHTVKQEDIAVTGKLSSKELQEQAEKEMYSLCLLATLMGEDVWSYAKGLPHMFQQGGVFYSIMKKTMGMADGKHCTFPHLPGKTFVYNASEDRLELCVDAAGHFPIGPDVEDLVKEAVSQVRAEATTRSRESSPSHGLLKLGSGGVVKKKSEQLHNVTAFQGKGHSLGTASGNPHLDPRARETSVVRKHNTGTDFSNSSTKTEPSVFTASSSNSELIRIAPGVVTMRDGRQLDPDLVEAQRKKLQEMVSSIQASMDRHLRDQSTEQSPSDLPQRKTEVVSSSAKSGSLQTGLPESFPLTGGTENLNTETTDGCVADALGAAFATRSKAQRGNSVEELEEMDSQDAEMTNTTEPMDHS
As to the kind of experiment: log2 ratio of Biotin-Ahx-Ub-VS probe labelling (fragment/DMSO); higher = less target engagement (more negative = stronger competition), active = hit call of the paper (q ≤ 0.05, log2 ratio ≤ -1). The note with it: compound concentration: 200 uM; treatment time: 3 h. The protocol: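 Competitive ABPP in HEK293T cell lysate. Lysates were treated with each chloroacetamide fragment at 200 µM for 3 h, then with Biotin-Ahx-Ub-VS (0.5 µM, 1 h), NeutrAvidin-enriched and analysed by diaPASEF LC-MS/MS. Protein LFQ was median-normalised; average log2 ratio is fragment/DMSO from an unpaired t-test (n=3 treated, n=44 DMSO). Hits: q ≤ 0.05, log2 ratio ≤ -1, unique peptides ≥ 2.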
Turning to `Cc1cccc(C)c1NC(=O)CCl`, the “log2 ratio of Biotin-Ahx-Ub-VS probe labelling” value (shortened to “log2 ratio”) was -0.74.
`O=C(CCl)N1CCC(S(=O)(=O)c2ccc(F)cc2)CC1`: the “log2 ratio” value was -0.527.
For the molecule `Cc1n[nH]c(=O)c2c(NC(=O)CCl)oc(C)c12`, the “log2 ratio” value is -0.15.
The figure for `O=C(CCl)N1CCOC(CCc2ccccc2)C1` (stereo not given) is -2.79 (active); for `CN(C)C(=O)c1ccc(CNC(=O)CCl)cc1` it is -0.952; for `CC1CCc2onc(CNC(=O)CCl)c2C1` (stereo not given) it is -1.39 (active).
`O=C(CCl)Nc1ccc(F)cc1F`: the “log2 ratio” value is -0.736.
The figure for `O=C(CCl)NC1CCC(C(F)(F)F)CC1` (stereo not given) is -1.35 (active); for `O=C(CCl)NC(Cn1ccccc1=O)c1ccccc1` (stereo not given) it is -0.334.
To `Cl.O=C(CCl)N1CCCC(c2ncc[nH]2)C1` (stereo not given) belongs -0.387; to `Cc1ccc(CN(CCO)C(=O)CCl)cc1`, -0.862.
The figure for `Cc1cccc(N2CCC(NC(=O)CCl)C2=O)c1` (stereo not given) is -1.91 (active).
With `O=C(CCl)N1CCOC2(CCC2)CC1`, the “log2 ratio” value is -0.287.
The figure for `N#Cc1ccc(CNC(=O)CCl)cc1` is -1.31 (active); for `NC(=O)C1CCCN(C(=O)CCl)C1` (stereo not given) it is -0.167; for `O=C(CCl)N1CCN(C(=O)N2CCCCC2)CC1` it is -0.906.
The figure for `O=C(CCl)N1CCC(OCc2ccccc2F)CC1` is -2.86 (active).
Take `O=C(CCl)N1CCc2[nH]c3ccccc3c2C1`: the “log2 ratio” value was -2.89 (active).
The figure for `O=C(CCl)Nc1ccc(N2CCCC2=O)cc1` is -1.2 (active).
The figure for `O=C(CCl)N1CCN(C(=O)Nc2ccccc2)CC1` is -0.418.
To `O=C(CCl)N1CCc2sccc2C1` belongs -0.819; to `O=C(CCl)N1CCCCC12CCOCC2`, -0.562; to `O=C(CCl)N1CCOC2(CCC2)C1`, -0.0688.
`Cl.O=C(CCl)N1CCC(Cc2nccs2)C1` (stereo not given): the “log2 ratio” value was -2.29 (active).
To `CN(CCc1ncc(Br)cn1)C(=O)CCl.Cl` belongs -2.5 (active); to `CN(Cc1nc2ccccc2[nH]1)C(=O)CCl.Cl`, -0.467.
As for `O=C(CCl)NC1CCS(=O)(=O)c2ccccc21` (stereo not given), the “log2 ratio” value was -1.22 (active).
The figure for `CCN(C(=O)CCl)C1CCS(=O)(=O)C1` (stereo not given) is 0.0777; for `Cl.O=C(CCl)N1CCN(Cc2ccccc2)CC1` it is -0.476.
With `O=C(CCl)Nc1nc(-c2cccs2)cs1`, the “log2 ratio” value is -2.02 (active).
To `Cc1cc(C2CCCN2C(=O)CCl)nn1C.Cl` (stereo not given) belongs -0.866.
To `Cc1ncc2c(n1)CCN(C(=O)CCl)C2` belongs 0.323; to `O=C(CCl)Nc1ccc(Cl)c(F)c1`, -1.86 (active); to `O=C(CCl)N1CCC(=C(F)CO)C1`, -0.129.
The figure for `Cl.O=C(CCl)N1CCC(n2nc3ccccc3n2)CC1` is -2.56 (active); for `Cl.Cn1nccc1C(NC(=O)CCl)c1ccccc1` (stereo not given) it is -1.2 (active); for `O=C(CCl)N1CCN(c2nc3ccccc3o2)CC1` it is -0.288.
Consider `Cc1c(C#N)c(NC(=O)CCl)n(Cc2ccco2)c1C`, for which the “log2 ratio” value is -2.32 (active).
The figure for `O=C(CCl)NCc1ccc(N2CCOCC2)c(F)c1` is -2.18 (active); for `CC(NC(=O)CCl)c1noc(Cc2ccccc2)n1` (stereo not given) it is -1.42 (active).
